Tau fil binding: tau filament binding | recombinant tau filaments, thioflavin S fluorescence, 15 h; filaments grown with octadecylsulfate alongside compound | 2% of 71,000 active | P10636 | AID 596 | Potency, µM (top dose mostly 57.1 µM), for the others: top-dose activity change, negative = inhibition;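 further: on the % scale 0 is the no-effect control and ±100 the full control effect; actives lower thioflavin S fluorescence by blocking filaments or displacing dye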
Target sequence (P10636 whole entry, looked up): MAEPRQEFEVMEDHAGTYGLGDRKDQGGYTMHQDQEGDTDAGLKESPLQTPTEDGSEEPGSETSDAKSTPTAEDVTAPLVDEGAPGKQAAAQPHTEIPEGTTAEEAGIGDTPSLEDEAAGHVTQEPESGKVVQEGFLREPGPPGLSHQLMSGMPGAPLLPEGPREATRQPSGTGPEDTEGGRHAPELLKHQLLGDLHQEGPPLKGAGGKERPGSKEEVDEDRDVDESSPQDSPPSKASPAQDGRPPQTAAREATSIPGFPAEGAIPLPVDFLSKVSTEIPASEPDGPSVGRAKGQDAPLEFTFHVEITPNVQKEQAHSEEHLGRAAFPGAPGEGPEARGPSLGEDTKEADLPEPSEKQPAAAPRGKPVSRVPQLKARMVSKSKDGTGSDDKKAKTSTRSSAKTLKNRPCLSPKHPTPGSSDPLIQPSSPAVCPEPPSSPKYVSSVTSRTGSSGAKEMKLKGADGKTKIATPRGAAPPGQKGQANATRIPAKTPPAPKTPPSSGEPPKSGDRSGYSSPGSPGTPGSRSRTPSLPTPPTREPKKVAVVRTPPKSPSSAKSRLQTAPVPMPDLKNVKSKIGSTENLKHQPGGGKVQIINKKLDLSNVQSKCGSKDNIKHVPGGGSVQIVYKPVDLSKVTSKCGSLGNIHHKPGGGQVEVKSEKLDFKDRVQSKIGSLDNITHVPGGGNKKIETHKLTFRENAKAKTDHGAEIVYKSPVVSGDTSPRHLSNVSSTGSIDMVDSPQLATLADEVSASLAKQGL
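Recombinant tau protein (human, 1 uM final) plus 30 uM ODS in HEPES pH 7.4 with NaCl, DTT and thioflavine S. Compound present from the start; fluorescence at 510 nm after 15 h, 37 C.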
CRE-bla Fsk: alters forskolin-stimulated CRE reporter signaling in CHO cells. CHO CRE-bla reporter (cAMP response element driving beta-lactamase), forskolin EC10, beta-lactamase ratio. Potency, µM (doses to about 38.2 µM), without a hit: top-dose activity change, negative = inhibition, hits mostly activators. 2.5% of 71,000 active; active means well fitted activation curve with a large enough effect in the signal ratio, with a control signal flat, not every such curve was filed as active; inconclusive means small, poorly fitted or top-dose-only effect, or effect the other way, or a change in a side signal; the % refers to the signal ratio; further: % of control where 0% means no effect
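Beta-lactamase reporter under a cAMP responsive element in CHO cells; compounds tested in titration series against EC10 NKH 477, 3 h at 37 °C. Read-out: CCF4 FRET ratio 460nm/530nm (excitation 405nm) giving %Activity, fitted to AC50.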
HEK293 cAMP cs: raises cAMP in parental HEK293 cells, TSHR agonist counter-screen; parental HEK293 CNG cAMP sensor, membrane potential fluorescence; Potency, µM (doses to about 57.1 µM), without a hit: top-dose activation, actives largely listed as activators; 2.5% of 73,000 active; further: % of control where 0% means no effect; nearly all actives have a fitted effect of over 55% in size
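Parental HEK 293 cells stably expressing a modified CNG channel (no TSHR) report cAMP rise as membrane depolarization. Membrane potential dye with 100 uM RO 20-1724 was loaded for 60 min at room temperature, then compound added for 30 min; fluorescence read at 590 nm.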
ERK AVP inh: vasopressin-driven ERK pathway inhibition; Potency, µM (top dose mostly 57.5 µM), for inactives: top-dose activity, negative = inhibition, most hits filed as inhibitors; 0.99% of 72,000 active; HEK293-V1b, vasopressin-stimulated pERK AlphaScreen; further: on the % scale 0 is the no-effect control and ±100 the full control effect; nearly all actives have a fitted effect of over 55% in size
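V1b-HEK293 cells; cpd 30 min 37C; 25 nM vasopressin 5 min; lyse 10 min; AlphaScreen beads 5 hr RT. Normalized to DMSO basal and 25 nM vasopressin; AC50 by Hill fit.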
TSHR agonist: activates the human thyroid stimulating hormone receptor; Potency, µM (doses to about 57.1 µM), for inactives: top-dose activation, usual class: activators; HEK293-CNG-TSHR cells (CNG channel as cAMP sensor), membrane potential dye, cAMP; AID 926; 0.48% of 73,000 active; P16473; active means well fitted activation curve with a large enough effect in the main read-out, with a control signal flat, not every such curve was filed as active; inconclusive means small, poorly fitted or top-dose-only effect, or a change in a side signal; inactive means no such curve, though single readings can be large or run the other way; % of control where 0% means no effect;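 further: the control signal comes from parental cells without the receptor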
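HEK 293 cells stably expressing TSHR and a cAMP-gated CNG channel; parental CNG-only cells as counterscreen. Cells preloaded 60 min with membrane potential dye plus 100 uM RO 20-1724, then compound 30 min; fluorescence read at 590 nm.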
* = called active by the depositor; i = inactive; ? = inconclusive; nt = not tested or not shown; ! = not active in a repeat; [ ] = another dose, or the depositor's remark. The list is not random: actives were taken first. Their share in the collection is about 7.6%. Unless noted, the call rests on the fitted dose curve; in most records, active means well fitted curve in the direction sought with a large enough effect; inconclusive means small, poorly fitted or top-dose-only effect, or another doubt; inactive means no such curve, though single readings can be large; an effect the other way counts as inactive or inconclusive. Potency means the concentration at half of the fitted maximal effect.

SMILES	Tau fil binding	CRE-bla Fsk	HEK293 cAMP cs	ERK AVP inh	TSHR agonist
CCn1c(SCC(=O)Nc2ccc3c(c2)OCO3)nc2c1c(=O)n(C)c(=O)n2C	1.5%	?	16.6%	?	5.2%
O=c1[nH]c2ccc(Cl)cc2c(-c2ccccc2)c1CN1CCOCC1	12.6µM*	3.0%	2.4%	-3.0%	-6.3%
COc1cccc(-c2nccc(NCc3ccccc3)n2)c1	-15.6%	-6.3%	?	10µM*	?
COc1ccc(Cl)cc1C(=O)N(Cc1nc(-c2cccc(C)c2)no1)C(C)C	58.2%	?	11.5%[11.4 µM]	2.6%	25.1µM*
FC(F)(F)c1ccccc1-c1ccc2ncnc(NC3CC3)c2c1	2.5%	?	31.6µM*	-11.1%	?
COc1ccc2[nH]cc(CCNc3ncncc3-c3ccccc3OC)c2c1	-1.1%	13.5%	3.16µM*	-14.1%	?
CC(=NCC(=O)O)c1ccccc1	10.7%[11.4 µM]	-0.4%[7.6 µM]	2.0%[11.4 µM]	0.0%[11.5 µM]	-2.3%[11.4 µM]
Cc1ccc(C(C)C)n1C(=O)OC(C)(C)C	nt	nt	10.6%[11.4 µM]	4.2%[11.5 µM]	-2.0%[11.4 µM]
O=C(CSc1nc2ccccc2o1)Nc1nc2c(s1)CCCC2	-1.8%	-12.8%	31.6µM*	-27.7%	?
Cc1cc(C)cc(N(CC(=O)O)S(=O)(=O)c2cccnc2)c1	5.0%	-12.2%	-0.9%	nt	3.5%
C(=C\c1ccccc1)/CSc1nnc(-c2ccccn2)n1Cc1ccco1	40.3%	?	20µM*	-1.4%	?
c1ccc(Cn2c(-c3cccs3)nc3nc4ccccc4nc32)cc1	-12.4%	5.7%	9.1%	-12.8%	8.3%
Cc1cc(NC(=O)CS(=O)(=O)c2cn(Cc3ccccc3Cl)c3ccccc23)no1	8.2%	-2.8%	25.1µM*	33.8%	?
O=c1c(-c2cc(F)cc(F)c2)nc2cnc(N3CCOCC3)nc2n1C[C@H]1CCCO1	6.7%	?	3.4%[2.29 µM]	-26.9%	2.0%
CCOC(=O)CSC1=C(C#N)C(c2ccccc2)C(C(C)=O)=C(C)N1 (stereo not given)	10.8%	19.7%	20.4%	17.7%	-7.0%
C[C@@H]1C[C@@H]2[C@H]3CCC4=CC(=O)C=C[C@]4(C)[C@]3(Cl)[C@@H](O)C[C@@]2(C)[C@@]1(O)C(=O)CO	-10.9%	-1.0%	9.7%	-2.6%	6.7%
COc1ccccc1-c1nn2c(C3COc4ccccc4O3)nnc2s1 (stereo not given)	58.5%	?	25.1µM*	-17.1%	?
C=CCn1c(=N)c(C(=O)NCCCOC)cc2c(=O)n3cccc(C)c3nc21	i	12.6µM*	2.3%	?	-13.2%
COc1ccc(OC)c(N)c1	12.6µM*	?	-17.0%	-26.7%	-10.4%
CC(=O)Nc1ccccc1-c1nc2ccc(C(=O)N3CCN(c4ccccc4)CC3)cc2[nH]c1=O	15.8µM*	10.4%	2.5%	?	-0.4%
O=S(=O)(c1cccs1)N1CN(Cc2cccs2)c2nc3ccccc3nc21	2.8%	?	?	-23.1%	?
Cc1nc2nc(-c3ccccc3)cn2nc1C	304.5%	?	?	8.9%	?
CCC/C=C(\CCC)C(NC(=O)OCC(C)C)c1ccccc1 (stereo not given)	-3.0%	-2.6%	-5.2%	10.9%	8.4%
O=C(c1ccc(CSCc2ccccc2F)o1)N1CCN(c2ccc(N3CCOCC3)nn2)CC1	60.9%	?	?	25.1µM*	?
CS(=O)(=O)Nc1cccc(-c2nc(N3CCNCC3)c3ccccc3n2)c1	26.8%	12.6µM*	13.5%	2.8%	20.7%
SMILES	Tau fil binding	CRE-bla Fsk	HEK293 cAMP cs	ERK AVP inh	TSHR agonist
O=C(O)COc1cccc(-c2ocnc2-c2nc(-c3ccccc3)c(-c3ccccc3)o2)c1	?	?	11.4%	-29.1%	3.9%
CCOC(=O)c1sc(NC(=O)CSc2nnnn2-c2ccccc2)nc1C	i[11.4 µM]	?	16.3%[11.4 µM]	?	18.8%[11.4 µM]
COc1ccc(C)cc1NC(=O)CSc1nnc(COc2ccccc2)n1Cc1ccco1	42.2%	-25.1%	28.8%	-29.6%	nt
Clc1ccccc1CSc1nnc(-c2ccccn2)n1Cc1ccco1	10.7%	-10.9%	2.9%	?	3.3%
COc1cc(-c2nnc(SCc3ccccc3Cl)o2)cc(OC)c1OC	14.7%	3.98µM*	?	8.9%	?
CCC(Oc1ccccc1)C(=O)Nc1ccccc1OC (stereo not given)	-1.9%	2.5%	31.6µM*	24.9%	?
CC(=O)c1c(C)n(-c2ccccc2)c2ccc(OCC(O)CN3CCOCC3)cc12 (stereo not given)	37.9%	14.9%	12.6µM*	-10.0%	?
CCC(=O)O[C@@H]1[C@H](C)O[C@H](O[C@H]2[C@@H](N(C)C)[C@H](O)[C@@H](O[C@@H]3[C@@H](CC=O)C[C@@H](C)[C@@H](O)/C=C\C=C/C[C@@H](C)OC(=O)C[C@@H](OC(=O)CC)[C@H]3OC)O[C@H]2C)C[C@]1(C)O	9.4%[25.6 µM]	4.7%[17.1 µM]	4.7%[25.6 µM]	2.3%[25.7 µM]	-17.0%[25.6 µM]
COc1cc2c(C(=O)NCc3ccccn3)cn(C)c(=O)c2cc1OC	-1.2%	5.01µM*	2.5%	-8.8%	3.1%
CN1CCN(S(=O)(=O)c2ccc(SCCOc3ccccc3)nc2)CC1	-2.6%	-7.1%	2.9%	25.1µM*	6.4%
CSCSC1=C(C#N)C(c2ccc(Cl)cc2)C(C(C)=O)=C(C)N1 (stereo not given)	-6.9%	-11.8%	25.1µM*	7.0%	?
CCc1c(C#N)c(N)nc(SCC(=O)OCc2ccccc2)c1C#N	24.7%[11.4 µM]	?	?	31.6µM*	?
CC(C)(C)c1ccc(S(=O)(=O)/C=C\C#N)cc1	24.2%	?	25.1µM*!	31.6µM*	?
Nc1c(C(=O)NC2CCCC2)c2nc3ccccc3nc2n1N	-20.9%	12.6µM*	5.8%	-31.5%	-14.8%
COCC(=O)N1CCC2(CC1)CN(c1ccccn1)C2	-2.1%	-9.7%	15.8µM*	1.2%	?
CCCOCCOC(=O)c1[nH]c2c(c1C)C(=O)CC(c1cc(OC)ccc1OC)C2 (stereo not given)	i	2.51µM*	?	-26.6%	?
COc1ccc(CNc2nc(-c3cccnc3)nc3ccccc23)c(OC)c1	17.2%	3.16µM*	?	-20.1%	?
O=C(NCC(=O)N(Cc1cccs1)C(C(=O)NC1CCCC1)c1ccco1)c1cccs1 (stereo not given)	-0.2%	1.3%	?	-5.5%	?
Cc1nn(C(=O)c2cccnc2)c(C)c1C	11.4%	-2.4%	6.31µM*	0.7%	?
C=C1CC[C@@H]2[C@](C)(CC[C@@H](O)[C@]2(C)CO)[C@@H]1C/C=C1/C(=O)OC[C@H]1O	-16.8%	?	0.6%	nt	4.9%
COC1OC(CO)C(OC2OC(C(=O)O)C(OC3OC(COS(=O)(=O)O)C(OC4OC(C(=O)O)C(OC5OC(CO)C(OC6OC(C(=O)O)C(OC7OC(COS(=O)(=O)O)C(OC8OC(C(=O)O)=C[C@H](O)C8OS(=O)(=O)O)C(O)C7NC(C)=O)[C@@H](O)C6O)C(O)C5NC(C)=O)[C@@H](O)C4O)C(O)C3NC(C)=O)[C@@H](O)C2O)C(O)C1NC(C)=O (stereo not given in full)	nt	nt	nt	2.2%	nt
Cc1cc2c(cc(C(=O)OCC(=O)NCc3cccs3)n2C(C)C)o1	8.4%	10µM*	?	7.5%	?

High-throughput results from PubChem.
